Screening results (PubChem)
FadD28 binding = M. tuberculosis FadD28 bisubstrate binding inhibition | inhibition, % at 12.5 µM | 0.22% of 360,000 active | FadD28 bisubstrate probe binding, fluorescence polarization; in the data active means inhibition above about 8.5%, passing the limit was not always enough
BioA inh = blocks M. tuberculosis BioA enzyme activity; purified M. tuberculosis BioA enzyme, plate reader; inhibition, % at 9.99 µM; 0.096% of 360,000 active; AID 602481; in the data active means inhibition above about 40%
GDH-TPI counter-1 = counter-screen for M. tuberculosis FBA inhibitors: GDH-TPI coupled enzymes | 1.2% of 360,000 active | GDH-TPI coupled enzyme counterscreen, NADH absorbance | inhibition, % at 4.8 µM; in the data active means inhibition above about 30%
SARS 3CLpro inh = SARS-CoV 3CLpro protease inhibition. P0C6X7. recombinant SARS-CoV 3CLpro, quenched FRET peptide cleavage. inhibition, % at 6 µM. 0.14% of 290,000 active. AID 1706; in the data active means inhibition above about 12%
FBA Mtb inh = inhibitors of M. tuberculosis fructose-bisphosphate aldolase; AID 588726; 2.3% of 360,000 active; purified M. tuberculosis FBA, fluorescence read-out; P9WQA3; inhibition, % at 1 µM
Target sequence (P9WQA3 whole entry, looked up): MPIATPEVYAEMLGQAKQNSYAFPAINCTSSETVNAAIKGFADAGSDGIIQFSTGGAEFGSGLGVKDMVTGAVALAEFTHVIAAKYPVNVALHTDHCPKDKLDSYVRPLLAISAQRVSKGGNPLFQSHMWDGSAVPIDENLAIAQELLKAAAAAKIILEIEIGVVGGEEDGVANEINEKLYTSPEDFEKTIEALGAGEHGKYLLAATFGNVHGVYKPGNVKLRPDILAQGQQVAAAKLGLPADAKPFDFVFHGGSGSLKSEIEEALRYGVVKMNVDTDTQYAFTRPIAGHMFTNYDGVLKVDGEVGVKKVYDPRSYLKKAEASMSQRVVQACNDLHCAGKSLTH
Mtb FBA confirm = confirmation of M. tuberculosis fructose-bisphosphate aldolase inhibitors. shares compounds with FBA Mtb inh. purified M. tuberculosis FBA, fluorescence read-out. inhibition, % at 1 µM. 78% of 5,600 active
GDH-TPI counter-2 = GDH-TPI inhibition counter-screen for FBA inhibitors. inhibition, % at 1 µM. GDH-TPI coupled enzyme counterscreen, fluorescence. shares compounds with FBA Mtb inh. AID 652141. 81% of 5,600 active; in the data active means inhibition above about 10%
GDH-TPI DR = inhibits GDH-TPI coupling enzymes in dose response; shares compounds with FBA Mtb inh; GDH-TPI coupled enzyme assay, fluorescence, artifact counterscreen; IC50, µM; 79% of 170 active; AID 652145; call rule not given here
Large screens that a line does not name were inactive (follow-up assays come after a bar, where shown). Only some compounds are listed: those with a hit (about 3.1% of all), similar ones and a draw of the others. Unless noted, no stated cut-off is given here; in the data, active means inhibition above about 27%; inactive means the rest.

COc1cc(/C=C/C(=O)OC(C)C(=O)Nc2c(C)n(C)n(-c3ccccc3)c2=O)ccc1OCC#N (configuration not stated)	none
FC(F)(F)c1cc(-c2ccccc2)nc2ncnn12	FBA Mtb inh 34 | Mtb FBA confirm inactive | GDH-TPI counter-2 inactive
Cc1cc(=O)oc2cc(O[C@@H]3O[C@H](CO)[C@H](O)[C@H](O)[C@H]3O)ccc12	none
COc1ccc(CNC(=O)C[C@@H]2C[C@@H]3c4cc(NS(C)(=O)=O)ccc4O[C@@H]3[C@H](CO)O2)cc1	none (no result: FadD28 binding, GDH-TPI counter-1, SARS 3CLpro inh, FBA Mtb inh)
CCCCNC(=O)CSc1nc2ccccc2c(=O)n1Cc1ccc2c(c1)OCO2	none (no result: BioA inh)
Nc1nc2ncc(CNc3ccc(C(=O)N[C@@H](CCC(=O)O)C(=O)O)cc3)nc2c(=O)[nH]1	FBA Mtb inh 44 | Mtb FBA confirm 113 | GDH-TPI counter-2 90
CN(C)CC(=O)Nc1ccc2c(c1)[C@@H]1C[C@H](CC(=O)NCc3ccccc3)O[C@@H](CO)[C@@H]1O2	none (no result: FadD28 binding, GDH-TPI counter-1, SARS 3CLpro inh, FBA Mtb inh)
CNC(=S)N1N=C(c2ccccc2)CC1c1ccc(OC)c(OC)c1 (configuration not stated)	none (no result: BioA inh)
C[C@H]1CN([C@@H](C)CO)C(=O)c2cc(NS(=O)(=O)c3ccc(F)cc3)ccc2O[C@H]1CN(C)C	none (no result: FadD28 binding, GDH-TPI counter-1, SARS 3CLpro inh, FBA Mtb inh)
Cc1cccc(C=Nc2ccccc2C(N)=O)c1	FBA Mtb inh 35.6 | Mtb FBA confirm 139.9 | GDH-TPI counter-2 100.9
Cc1ccc(OCC(=O)N/N=C\c2ccc(-c3cccc(C(=O)O)c3)o2)c(C)c1	none
Cc1cc(C=C(C#N)C#N)c(C)n1-c1ccccc1	none
Cc1ccc(C(=O)NCc2ccc3c(c2)OCO3)c(Cl)c1	none (no result: SARS 3CLpro inh)
Cc1cc(C)c(C(=O)/C=C/c2cccs2)c(=O)[nH]1	none (no result: BioA inh)
CCCCc1c(C)c2ccc(OCC(C)=O)cc2oc1=O	FBA Mtb inh 72.4 | Mtb FBA confirm inactive | GDH-TPI counter-2 inactive
C/C=C(\C)C(=O)OC(C)(C)[C@H]1Cc2cc3ccc(=O)oc3cc2O1	FBA Mtb inh 94 | Mtb FBA confirm active | GDH-TPI counter-2 active
O=C(Nc1ccccc1F)N[C@H]1CC[C@H](CCNC(=O)C2CCCC2)O[C@H]1CO	none (no result: FadD28 binding, GDH-TPI counter-1, SARS 3CLpro inh, FBA Mtb inh)
C[C@@H]1CN([C@@H](C)CO)C(=O)c2cc(NC(=O)NC3CCCCC3)ccc2O[C@@H](C)CCCCO[C@H]1CN(C)C	none (no result: FadD28 binding, GDH-TPI counter-1, SARS 3CLpro inh, FBA Mtb inh)
O=C(Cc1ccc(Cl)cc1)Nc1ccc(-c2nnc(-c3ccco3)o2)cc1	FBA Mtb inh 59 | Mtb FBA confirm 38 | GDH-TPI counter-2 31
O=C1NC(=O)N(c2ccc(F)cc2)C(=O)/C1=C/c1ccc(N2CCOCC2)cc1	none
CC(=O)OC(C)(C)C1Cc2cc3ccc(=O)oc3cc2O1 (configuration not stated)	FBA Mtb inh 104 (no result: BioA inh) | Mtb FBA confirm inactive | GDH-TPI counter-2 inactive
COc1cc2c(N3CCOCC3)cc(O)c(CC(=O)Nc3ccccc3)c2cc1OC	FBA Mtb inh 30.7 | Mtb FBA confirm inactive | GDH-TPI counter-2 inactive
CCN(CC)C(=O)[C@H]1C[C@H](CC(=O)NCCCN(C)C)C(=O)N2CCc3c([nH]c4cc(-c5ccco5)ccc34)[C@]12C	FBA Mtb inh 46 (no result: SARS 3CLpro inh) | Mtb FBA confirm active | GDH-TPI counter-2 active
CCOC(=O)CCc1c(C)c2ccc(OC3CCCCC3=O)cc2oc1=O (configuration not stated)	FBA Mtb inh 109.5 | Mtb FBA confirm 150.9 | GDH-TPI counter-2 132.2
COc1ccc(C(=O)N/N=C/c2cc3ccccc3[nH]c2=O)cc1	GDH-TPI counter-1 50, FBA Mtb inh 40 (no result: BioA inh) | Mtb FBA confirm 126 | GDH-TPI counter-2 106
C[C@H](CO)N1C[C@H](C)[C@H](CN(C)Cc2ccc(-c3ccccc3)cc2)Oc2c(NC(=O)NC3CCCCC3)cccc2C1=O	none (no result: FadD28 binding, GDH-TPI counter-1, SARS 3CLpro inh, FBA Mtb inh)
CC(=O)/C(=C/Nc1ccc(Oc2ccccc2)cc1)c1ccccc1	none (no result: BioA inh)
C[C@@H]1CCCCO[C@@H](CN(C)S(C)(=O)=O)[C@@H](C)CN([C@@H](C)CO)C(=O)c2cc(NS(C)(=O)=O)ccc2O1	none (no result: FadD28 binding, GDH-TPI counter-1, SARS 3CLpro inh, FBA Mtb inh)
CCOc1ccc(-c2cc(C)[n+](CCO)c(-c3ccc(OCC)cc3)c2)cc1	FBA Mtb inh 63 | Mtb FBA confirm 67 | GDH-TPI counter-2 49
CCc1nn2cc(-c3ccccc3)nc2s1	none
c1ccc2c(c1)nc(N1CCCCCC1)c1nncn12	none (no result: SARS 3CLpro inh)
COc1ccc2c(CN3CCCC3)cc(=O)oc2c1	FBA Mtb inh 36 (no result: GDH-TPI counter-1, SARS 3CLpro inh) | Mtb FBA confirm inactive | GDH-TPI counter-2 inactive | GDH-TPI DR 5.1
C[C@@H](C(=O)NCCc1ccccc1F)N1C(=O)N2CCc3c([nH]c4ccccc34)[C@@]2(C)C1=O	FBA Mtb inh 32 | Mtb FBA confirm active | GDH-TPI counter-2 188
O=C(C[C@H]1CC[C@H]2[C@@H](COC[C@@H](O)CN2Cc2ccc(Cl)cc2)O1)NCc1cccc(F)c1	none (no result: FadD28 binding, GDH-TPI counter-1, SARS 3CLpro inh, FBA Mtb inh)
CCCc1cc(=O)n2c(nc3ccccc32)[nH]1	FBA Mtb inh 47 | Mtb FBA confirm inactive | GDH-TPI counter-2 inactive
Cc1ccc(-c2ccc3c(c2)O[C@H](CN(C)C(=O)C2CC2)[C@@H](C)CN([C@@H](C)CO)S3(=O)=O)cc1	none (no result: FadD28 binding, GDH-TPI counter-1, SARS 3CLpro inh, FBA Mtb inh)
CCc1cc(=O)oc2c(C)c(OCC(=O)NC3CC(C)(C)NC(C)(C)C3)ccc12	FBA Mtb inh 37 | Mtb FBA confirm 139 | GDH-TPI counter-2 124
Cc1csc2nc(=O)c3ccccc3n12	FBA Mtb inh 49 (no result: BioA inh) | Mtb FBA confirm active | GDH-TPI counter-2 175
O=C(Cc1ccccc1)Nc1nnc(-c2ccco2)o1	none (no result: BioA inh)
Cc1ccc(NC(=O)/C=C2\NC(=O)CS2)cc1	none (no result: BioA inh)
COc1cccc(/C=N/NC(=O)c2cccc3ccccc23)c1	none
C[C@@H]1CCCCO[C@@H](CN(C)Cc2ccc(C(F)(F)F)cc2)[C@H](C)CN([C@H](C)CO)C(=O)c2cc(NC(=O)CCC(F)(F)F)ccc2O1	none (no result: FadD28 binding, GDH-TPI counter-1, SARS 3CLpro inh, FBA Mtb inh)
CCN(CC)Cc1c(O)ccc2c(=O)c(Oc3ccccc3OC)coc12	FBA Mtb inh 71.1 (no result: BioA inh) | Mtb FBA confirm active | GDH-TPI counter-2 active
C[C@H](CO)N1C[C@H](C)[C@@H](CN(C)C(=O)Nc2ccc(F)cc2)OCCCC[C@H](C)Oc2ccc(N(C)C)cc2C1=O	none (no result: FadD28 binding, GDH-TPI counter-1, SARS 3CLpro inh, FBA Mtb inh)
